# Measurements reported in PubChem BioAssay (NCATS).
# “And” between values parts separate entries of the source, which are not always exact repeats. Identical values can stand only once. Inconclusive results are not listed. The source made the active and inactive calls. Unless noted, the call rests on the fitted dose curve.
# Experiments:
# [1] = qHTS drug screen for cell cycle checkpoint inhibitors in PARPi-resistant BRCA-mutant ovarian cancer cell lines. (AID 1963452); details: PEO1/OlaR viability, CellTiter-Glo luminescence, 96 h, stronger effect = lower value
# In short: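 PEO1, PEO4 and PEO1/OlaR ovarian cancer cells, 600 per well, exposed 96 h at 37C to a dilution series. Viability read by CellTiter-Glo luminescence, normalized to DMSO and empty wells; activity summarized as Z-AUC.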
# [2] = biological target: Cytochrome P450 2C9 (Homo sapiens) (UniProt P11712); test: qHTS for inhibitors of CYP2C9 against the NCATS DSHEA and TCM libraries (AID 1919973; active means well fitted curve in the direction sought with a large enough effect; an effect the other way counts as inactive or inconclusive;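 further: luminogenic pro-luciferin CYP2C9 substrate turned into luciferin with NADPH regeneration; on the % scale 0 is the no-effect control and ±100 the full control effect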); details: recombinant CYP2C9 enzyme activity, luminescence; series mostly up to 34.1 µM
# Cytochrome P450 2C9 (Homo sapiens), sequence (P11712 whole entry, looked up): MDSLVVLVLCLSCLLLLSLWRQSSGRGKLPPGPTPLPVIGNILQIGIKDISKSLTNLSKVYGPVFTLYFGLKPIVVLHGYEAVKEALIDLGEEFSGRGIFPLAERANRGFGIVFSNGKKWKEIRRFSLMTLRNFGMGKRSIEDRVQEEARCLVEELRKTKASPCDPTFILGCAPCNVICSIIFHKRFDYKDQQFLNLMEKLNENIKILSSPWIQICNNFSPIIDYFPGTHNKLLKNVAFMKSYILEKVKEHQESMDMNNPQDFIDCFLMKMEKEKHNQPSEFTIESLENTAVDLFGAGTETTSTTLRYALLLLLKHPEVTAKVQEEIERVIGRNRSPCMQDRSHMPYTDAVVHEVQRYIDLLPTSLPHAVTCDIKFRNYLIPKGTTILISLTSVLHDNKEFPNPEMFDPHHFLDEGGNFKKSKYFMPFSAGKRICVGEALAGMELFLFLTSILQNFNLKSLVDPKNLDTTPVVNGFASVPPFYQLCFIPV
# In short: (§1)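 Luminescent P450-Glo readout. Enzyme plus pro-luciferin substrate in manufacturer buffer (typically 100 mM KPO4); 15 min RT preincubation; 1x NADPH regenerating system, 30-45 min RT in the dark; detection reagent 30 min.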
# [3] = biological target: Cytochrome P450 2C19 (Homo sapiens) (UniProt P33261); test: qHTS for inhibitors of CYP2C19 against the NCATS DSHEA and TCM libraries (AID 1919974; active means well fitted curve in the direction sought with a large enough effect; an effect the other way counts as inactive or inconclusive;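 further: luminescence from luciferin released by CYP2C19 oxidation of a pro-luciferin substrate; on the % scale 0 is the no-effect control and ±100 the full control effect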); details: CYP2C19 enzyme inhibition, luminescence qHTS; series mostly up to 34.1 µM
# Cytochrome P450 2C19 (Homo sapiens), sequence (P33261 whole entry, looked up): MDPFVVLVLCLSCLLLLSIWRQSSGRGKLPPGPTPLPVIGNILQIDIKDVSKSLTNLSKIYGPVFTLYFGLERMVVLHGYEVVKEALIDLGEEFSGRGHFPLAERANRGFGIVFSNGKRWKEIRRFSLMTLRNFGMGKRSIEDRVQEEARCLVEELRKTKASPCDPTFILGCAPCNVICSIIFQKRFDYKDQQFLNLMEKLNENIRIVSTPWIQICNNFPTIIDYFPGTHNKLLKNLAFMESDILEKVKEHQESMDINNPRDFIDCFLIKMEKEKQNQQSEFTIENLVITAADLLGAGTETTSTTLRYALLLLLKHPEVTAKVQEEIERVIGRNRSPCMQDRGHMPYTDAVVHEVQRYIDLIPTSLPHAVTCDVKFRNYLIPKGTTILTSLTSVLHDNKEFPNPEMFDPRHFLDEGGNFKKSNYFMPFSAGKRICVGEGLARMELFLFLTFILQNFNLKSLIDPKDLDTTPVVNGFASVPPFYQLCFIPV
# In short: as §1
# [4] = KB-3-1 P-gp reporter qHTS against the NCATS DSHEA and TCM libraries (AID 1919975; active means well fitted curve in the direction sought with a large enough effect; an effect the other way counts as inactive or inconclusive; further: 0% is about no effect); details: KB-3-1 parental cells, CellTiter-Glo luminescence viability, 72 h; series mostly up to 26.1 µM
# In short: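 Parental KB-3-1 cells, 500 cells/well, in DMEM with 10% FBS, exposed 72 h at 37 C to compounds in concentration-response. Viability read by CellTiter-Glo luminescence after 30 min at room temperature.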
# [5] = biological target: Cytochrome P450 1A2 (Homo sapiens) (UniProt P05177); test: qHTS for inhibitors of CYPIA2 against the NCATS DSHEA and TCM libraries (AID 1919976; active means well fitted curve in the direction sought with a large enough effect; an effect the other way counts as inactive or inconclusive;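 further: light from luciferin formed by CYP1A2 from a pro-luciferin substrate; on the % scale 0 is the no-effect control and ±100 the full control effect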); details: recombinant CYP1A2 enzyme activity, luminescence; series mostly up to 37 µM
# Cytochrome P450 1A2 (Homo sapiens), sequence (P05177 whole entry, looked up): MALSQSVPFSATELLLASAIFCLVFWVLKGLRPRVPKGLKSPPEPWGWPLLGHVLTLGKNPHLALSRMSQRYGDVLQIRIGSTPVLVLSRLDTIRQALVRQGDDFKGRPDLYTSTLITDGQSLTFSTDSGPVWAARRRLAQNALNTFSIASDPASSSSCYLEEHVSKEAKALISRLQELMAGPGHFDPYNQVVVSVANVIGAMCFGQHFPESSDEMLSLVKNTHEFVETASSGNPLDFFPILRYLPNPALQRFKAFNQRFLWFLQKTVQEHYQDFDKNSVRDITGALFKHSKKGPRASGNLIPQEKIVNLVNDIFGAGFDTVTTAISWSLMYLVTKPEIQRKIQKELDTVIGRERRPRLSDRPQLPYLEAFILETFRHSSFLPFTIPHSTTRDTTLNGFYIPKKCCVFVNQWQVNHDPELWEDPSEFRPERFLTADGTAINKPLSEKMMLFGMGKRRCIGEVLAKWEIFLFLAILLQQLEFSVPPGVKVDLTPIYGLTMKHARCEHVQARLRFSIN
# In short: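 Human CYP1A2 with its pro-luciferin substrate in supplier buffer (typically 100 mM KPO4) was pre-incubated with compounds 15 min at RT. Reaction was started with 1x NADPH regeneration solution and run 30-45 min at RT in the dark, then luminescence was read after P450-Glo detection reagent (30 min RT).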
# [6] = qHTS Counterscreen for compound interference against the NCATS DSHEA and TCM libraries (AID 1919978; active means well fitted curve in the direction sought with a large enough effect; an effect the other way counts as inactive or inconclusive;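 further: compounds preincubated with 1 µM D-luciferin or buffer before detection reagent; % of control where 0% means no effect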); details: firefly luciferase detection reagent interference, luminescence
# In short: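 Firefly luciferase detection reagent was added after compounds (19.5 nM–39.8 uM final) had been incubated 15 min at room temperature with 1 uM D-luciferin or with 100 mM phosphate buffer alone. Luminescence was read after 30 min at room temperature.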
# [7] = Dual reporter qHTS for agonist of Pregnane X Receptor (hPXR) against the NCATS DSHEA and TCM libraries: Fluorescence readout (AID 1920058; active means well fitted curve in the direction sought with a large enough effect; an effect the other way counts as inactive or inconclusive; further: 0% is about no effect); details: PXR dual reporter cells; series mostly up to 40 µM
# In short: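 hPXR-Luc HepG2 cells (2000/well) in phenol red-free medium with charcoal-stripped FBS attached for 5 h, then were exposed to compounds for about 24 h at 37 °C. Viability was read by CellTiter-Fluor fluorescence (Ex/Em 405/540 nm) after 1 h.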
# [8] = biological target: Nuclear receptor subfamily 1 group I member 2 (Homo sapiens) (UniProt O75469); test: Dual reporter qHTS for agonist of Pregnane X Receptor (hPXR) against the NCATS DSHEA and TCM libraries: Luminescence readout (AID 1920059; active means well fitted curve in the direction sought with a large enough effect; an effect the other way counts as inactive or inconclusive; further: 0% is about no effect); details: hPXR dual reporter cells, luciferase luminescence agonist; series mostly up to 40 µM
# Nuclear receptor subfamily 1 group I member 2 (Homo sapiens), sequence (O75469 whole entry, looked up): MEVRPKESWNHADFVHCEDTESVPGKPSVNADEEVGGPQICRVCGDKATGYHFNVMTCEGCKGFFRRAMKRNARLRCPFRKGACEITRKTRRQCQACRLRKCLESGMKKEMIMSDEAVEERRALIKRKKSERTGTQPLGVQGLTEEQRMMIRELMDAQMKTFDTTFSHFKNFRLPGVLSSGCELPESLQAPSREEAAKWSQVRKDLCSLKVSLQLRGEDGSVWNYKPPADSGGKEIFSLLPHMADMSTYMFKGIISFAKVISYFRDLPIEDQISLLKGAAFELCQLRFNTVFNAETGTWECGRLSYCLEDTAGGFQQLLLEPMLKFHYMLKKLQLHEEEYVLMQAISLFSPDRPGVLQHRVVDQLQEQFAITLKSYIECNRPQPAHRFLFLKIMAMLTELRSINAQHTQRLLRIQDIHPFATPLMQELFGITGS
# In short: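 hPXR-Luc HepG2 cells, 2000/well in 5% charcoal-stripped FBS medium, attached 5 h, then exposed 24 h at 37C to compounds. Viability by CellTiter-Fluor, then luciferase luminescence with ONE-Glo.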
# [9] = biological target: Nuclear receptor subfamily 1 group I member 2 (Homo sapiens) (UniProt O75469); test: Dual reporter qHTS for antagonist of Pregnane X Receptor (hPXR) against the NCATS DSHEA and TCM libraries: Luminescence Readout (AID 1920060; active means well fitted curve in the direction sought with a large enough effect; an effect the other way counts as inactive or inconclusive;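 further: HepG2 cells carrying hPXR luciferase reporter stimulated with rifampicin at 2 µM; 0% is about no effect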); details: hPXR dual reporter cells, luciferase luminescence, antagonist mode; series mostly up to 40 µM
# In short: (§2)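 Antagonist mode: rifampicin 2 uM final co-added with compounds to hPXR-LucHepG2 cells for 24 h at 37C. Viability by CellTiter-Fluor, Ex/Em 405/540 nm, 1 h; reporter by ONE-Glo luminescence.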
# [10] = Dual reporter qHTS for antagonist of Pregnane X Receptor (hPXR) against the NCATS DSHEA and TCM libraries: Fluorescence Readout (AID 1920061; active means well fitted curve in the direction sought with a large enough effect; an effect the other way counts as inactive or inconclusive; further: 0% is about no effect); details: PXR dual reporter cells, antagonist mode; series mostly up to 40 µM
# In short: as §2
# [11] = measured here: PEO1 parental Z-AUC
smiles,measurement,setting,value
NCCS(=O)(=O)O,Z-AUC,[1],1.22 (inactive)
same,Z-AUC,[1]; [11],0.571
same,Z-AUC,[1]; measured here: PEO4 Z-AUC,0.568
Nc1c2c(nc3ccccc13)CCCC2,Z-AUC,[1],1.3 (inactive)
same,Z-AUC,[1]; [11],1.74
same,Z-AUC,[1]; measured here: PEO4 Z-AUC,1.21
CCC1(c2ccccc2)C(=O)NCNC1=O,Z-AUC,[1],1.12 (inactive)
same,Z-AUC,[1]; [11],0.974
same,Z-AUC,[1]; measured here: PEO4 Z-AUC,1.04
Cn1c(=O)c2c(ncn2C)n(C)c1=O,outcome,[2],inactive
same,outcome,[3],inactive
same,outcome,[4],inactive
same,outcome,[5],inactive
same,max response,[6],2.12% (inactive)
same,outcome,[7],inactive
same,outcome,[8],inactive
same,outcome,[9],inactive
same,outcome,[10],inactive
same,Z-AUC,[1],1.16 (inactive)
same,Z-AUC,[1]; [11],1.03
same,Z-AUC,[1]; measured here: PEO4 Z-AUC,1.21
CCCNCC(O)COc1ccccc1C(=O)CCc1ccccc1 (centres undefined),Z-AUC,[1],0.52 (inactive)
same,Z-AUC,[1]; [11],0.498
same,Z-AUC,[1]; measured here: PEO4 Z-AUC,0.0881
CC#C[C@]1(O)CC[C@H]2[C@@H]3CCC4=CC(=O)CCC4=C3[C@@H](c3ccc(N(C)C)cc3)C[C@@]21C,Z-AUC,[1],1.15 (inactive)
same,Z-AUC,[1]; [11],0.225
same,Z-AUC,[1]; measured here: PEO4 Z-AUC,0.142
CNCCCC12CCC(c3ccccc31)c1ccccc12,Z-AUC,[1],-0.42 (inactive)
same,Z-AUC,[1]; [11],0.397
same,Z-AUC,[1]; measured here: PEO4 Z-AUC,0.261
OCCN1CCN(CCCN2c3ccccc3Sc3ccc(C(F)(F)F)cc32)CC1,Z-AUC,[1],0.453 (inactive)
same,Z-AUC,[1]; [11],0.459
same,Z-AUC,[1]; measured here: PEO4 Z-AUC,0.195
NC12CC3CC(CC(C3)C1)C2,Z-AUC,[1],0.0042 (inactive)
same,Z-AUC,[1]; [11],0.0418
same,Z-AUC,[1]; measured here: PEO4 Z-AUC,0.463
Clc1ccc(C(c2ccccc2Cl)C(Cl)Cl)cc1 (centres undefined),Z-AUC,[1],-0.334 (inactive)
same,Z-AUC,[1]; [11],0.14
same,Z-AUC,[1]; measured here: PEO4 Z-AUC,0.236
COc1ccc2[nH]cc(CCNC(C)=O)c2c1,Z-AUC,[1],1.13 (inactive)
same,Z-AUC,[1]; [11],1.56
same,Z-AUC,[1]; measured here: PEO4 Z-AUC,1.13
CC12CC3CC(C)(C1)CC(N)(C3)C2,Z-AUC,[1],1.05 (inactive)
same,Z-AUC,[1]; [11],0.978
same,Z-AUC,[1]; measured here: PEO4 Z-AUC,0.935
COc1ccc2c(c1)c(CC(=O)O)c(C)n2C(=O)c1ccc(Cl)cc1,Z-AUC,[1],0.8 (inactive)
same,Z-AUC,[1]; [11],0.391
same,Z-AUC,[1]; measured here: PEO4 Z-AUC,0.536
CCCCc1oc2ccccc2c1C(=O)c1cc(I)c(OCCN(CC)CC)c(I)c1,Z-AUC,[1],-0.673 (inactive)
same,Z-AUC,[1]; [11],-0.649
same,Z-AUC,[1]; measured here: PEO4 Z-AUC,-0.00161
COc1cc2c(c(OC)c1OC)-c1ccc(OC)c(=O)cc1[C@@H](NC(C)=O)CC2,Z-AUC,[1],-0.869 (inactive)
same,Z-AUC,[1]; [11],-1.12
same,Z-AUC,[1]; measured here: PEO4 Z-AUC,-1.62
C[C@H]1c2cccc(O)c2C(O)=C2C(=O)[C@]3(O)C(O)=C(C(N)=O)C(=O)[C@@H](N(C)C)[C@@H]3[C@@H](O)[C@@H]21,Z-AUC,[1],0.309 (inactive) and -0.104 (inactive)
same,Z-AUC,[1]; [11],0.47 and 0.545
same,Z-AUC,[1]; measured here: PEO4 Z-AUC,0.542 and 0.724
CN1C(C(=O)Nc2ccccn2)=C(O)c2ccccc2S1(=O)=O,Z-AUC,[1],0.47 (inactive)
same,Z-AUC,[1]; [11],0.178
same,Z-AUC,[1]; measured here: PEO4 Z-AUC,0.354
CCC1(C)CC(=O)NC1=O (centres undefined),Z-AUC,[1],1.49 (inactive)
same,Z-AUC,[1]; [11],1.31
same,Z-AUC,[1]; measured here: PEO4 Z-AUC,1.61
CCOC(=O)c1ncn2c1CN(C)C(=O)c1cc(F)ccc1-2,Z-AUC,[1],1.34 (inactive)
same,Z-AUC,[1]; [11],1.08
same,Z-AUC,[1]; measured here: PEO4 Z-AUC,1.29
C[C@](N)(Cc1ccc(O)c(O)c1)C(=O)O,Z-AUC,[1],0.359 (inactive)
same,Z-AUC,[1]; [11],1.39
same,Z-AUC,[1]; measured here: PEO4 Z-AUC,1.22
O=c1c(O)c(-c2ccc(O)c(O)c2)oc2cc(O)cc(O)c12,outcome,[4],inactive
same,max response,[6],-0.891% (inactive)
same,outcome,[7],inactive
same,outcome,[8],inactive
same,outcome,[9],inactive
same,outcome,[10],inactive
same,Z-AUC,[1],0.194 (inactive)
same,Z-AUC,[1]; [11],0.475
same,Z-AUC,[1]; measured here: PEO4 Z-AUC,0.343
CN(C)C(=O)C(CCN1CCC(O)(c2ccc(Cl)cc2)CC1)(c1ccccc1)c1ccccc1,Z-AUC,[1],-1.16 (inactive)
same,Z-AUC,[1]; [11],-0.647
same,Z-AUC,[1]; measured here: PEO4 Z-AUC,-0.794
CC(C)C(=O)Nc1ccc([N+](=O)[O-])c(C(F)(F)F)c1,Z-AUC,[1],-1.15 (inactive)
same,Z-AUC,[1]; [11],-0.423
same,Z-AUC,[1]; measured here: PEO4 Z-AUC,0.418
CCOC(=O)Nc1ccc(NCc2ccc(F)cc2)nc1N,Z-AUC,[1],-0.444 (inactive)
same,Z-AUC,[1]; [11],-0.223
same,Z-AUC,[1]; measured here: PEO4 Z-AUC,-0.051
COc1ccccc1N1CCN(CC(O)COc2cccc3ccccc23)CC1 (centres undefined),Z-AUC,[1],-0.153 (inactive)
same,Z-AUC,[1]; [11],0.273
same,Z-AUC,[1]; measured here: PEO4 Z-AUC,0.504
CN(Cc1cnc2nc(N)nc(N)c2n1)c1ccc(C(=O)N[C@@H](CCC(=O)O)C(=O)O)cc1,Z-AUC,[1],0.203 (inactive)
same,Z-AUC,[1]; [11],0.268
same,Z-AUC,[1]; measured here: PEO4 Z-AUC,0.255
CC(C)NCC(O)COc1ccc(CCOCC2CC2)cc1 (centres undefined),Z-AUC,[1],1.3 (inactive)
same,Z-AUC,[1]; [11],0.99
same,Z-AUC,[1]; measured here: PEO4 Z-AUC,1.01
CC1(CN2CCC(n3c(=O)[nH]c4ccccc43)CC2)OCc2ccccc2-n2cccc21 (centres undefined),Z-AUC,[1],1.14 (inactive)
same,Z-AUC,[1]; [11],0.846
same,Z-AUC,[1]; measured here: PEO4 Z-AUC,0.865
CC[C@@]1(O)C(=O)OCc2c1cc1n(c2=O)Cc2cc3c(CN(C)C)c(O)ccc3nc2-1,Z-AUC,[1],-0.723 (inactive)
same,Z-AUC,[1]; [11],-1.25
same,Z-AUC,[1]; measured here: PEO4 Z-AUC,-0.128
CN(C)CCCN1c2ccccc2CCc2ccc(Cl)cc21,Z-AUC,[1],-0.0245 (inactive)
same,Z-AUC,[1]; [11],-0.498
same,Z-AUC,[1]; measured here: PEO4 Z-AUC,-0.622
Cc1ccc(-c2cc(C(F)(F)F)nn2-c2ccc(S(N)(=O)=O)cc2)cc1,Z-AUC,[1],1.19 (inactive)
same,Z-AUC,[1]; [11],0.566
same,Z-AUC,[1]; measured here: PEO4 Z-AUC,1.1
CC(C(=O)O)c1cccc(C(=O)c2ccccc2)c1 (centres undefined),Z-AUC,[1],0.0263 (inactive)
same,Z-AUC,[1]; [11],0.275
same,Z-AUC,[1]; measured here: PEO4 Z-AUC,0.507
NC(=O)OCC(COC(N)=O)c1ccccc1,Z-AUC,[1],0.532 (inactive)
same,Z-AUC,[1]; [11],1.02
same,Z-AUC,[1]; measured here: PEO4 Z-AUC,1.07
